# IP6K1 inh: Primary qHTS assay for small molecule inhibitors of Inositol hexaphosphate kinase 1 (IP6K1) | Inositol hexakisphosphate kinase 1 (Homo sapiens), Q92551 | IP6K1 kinase, ADP-Glo luminescence, 2 h; active compounds read low | activity change, % (series mostly up to about 58 µM) | 140,000 compounds, 0.81% hits; in the data active = activity change below about -25%; note: % is set by controls: 0 for no effect and ±100 for the full control effect
# Target sequence (Q92551 whole entry, looked up): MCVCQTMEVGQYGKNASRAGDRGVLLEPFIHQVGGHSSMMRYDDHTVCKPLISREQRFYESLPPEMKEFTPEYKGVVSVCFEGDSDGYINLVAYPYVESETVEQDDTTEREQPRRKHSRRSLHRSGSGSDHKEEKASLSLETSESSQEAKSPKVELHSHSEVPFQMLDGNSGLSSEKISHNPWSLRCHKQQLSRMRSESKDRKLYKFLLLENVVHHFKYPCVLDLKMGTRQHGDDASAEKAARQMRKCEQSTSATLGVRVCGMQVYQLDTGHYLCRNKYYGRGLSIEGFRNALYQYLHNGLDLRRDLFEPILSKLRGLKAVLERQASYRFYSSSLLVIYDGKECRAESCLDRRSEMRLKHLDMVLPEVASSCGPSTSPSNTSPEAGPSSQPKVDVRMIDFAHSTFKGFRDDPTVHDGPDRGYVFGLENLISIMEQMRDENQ
#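 ADP-Glo luminescence measures ADP made by human IP6K1 during a 2 h RT reaction with ATP/IP6 (mix at 1.3 mM/130 uM); top library doses 57.5 and 19.1 uM final.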
# KDM5B inhibitor: Primary screen for KDM5B Histone Demethylases FDH-coupled qHTS; KDM5B demethylase, FDH-coupled NADH fluorescence (FDH is formaldehyde dehydrogenase); Lysine-specific demethylase 5B (Homo sapiens), Q9UGL1; 220,000 compounds, 2.6% hits; Potency, µM (doses to about 57.7 µM), actives largely listed as inhibitors; active = well fitted inhibition curve with a large enough effect; inconclusive = small, poorly fitted or top-dose-only effect; inactive = no such curve, though single readings can be large or run the other way; note: potency is the fitted concentration of half-maximal effect; 0% is about no effect; nearly all actives have a fitted effect of over 70% in size
#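 Measured: NADH fluorescence change, 30 min, RT. System: KDM5BΔAP 200 nM final, H3K4me3 peptide, α-KG, Fe(II), ascorbate, NAD⁺ plus FDH, pH 7.5 HEPES. Compounds: titrated, 10 min pre-incubation with enzyme.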
# * marks the source's active call; other numbers are inactive results; i = inactive; ? = inconclusive; nt = not tested or not shown. Compounds with a hit are over-represented: about 2.7% of the library has one in this group of screens.
SMILES,IP6K1 inh,KDM5B inhibitor
Cc1cnc(-c2ccccc2)n1CCC1CCN(C(=O)C2(c3ccccc3)CC2)CC1,22,nt
Cc1nc2scc(CC(=O)NCC(C)C)n2c(=O)c1-c1cc(C)n(-c2ccc(F)cc2)n1,25,?
Cc1ccc(NC(=O)N2CCc3c(c4cc(F)ccc4n3C)C2)cc1,-3,14µM*
COc1ccc(-c2noc(-c3nc(Cc4cccc(F)c4)no3)n2)cc1OC,13,25µM*
COc1ccccc1C(=O)NC[C@@H]1C=C(C)[C@H](Cc2nc3ccncc3[nH]2)C[C@H]1C(C)C,-15,i
Cc1c(-c2ccccc2F)[nH]c2ccc(CNC(=O)Cn3ccc(=O)[nH]c3=O)cc12,-3,32µM*
C[S+](=O)([O-])NC1CCN(c2nccc(Nc3ccccc3F)n2)CC1,9,nt
CCOc1ccc(C2Cn3nnc(-c4nc(-c5ccccc5)no4)c3CO2)cc1 (stereo unspecified),2,28µM*
O=C(CCC[C@@H]1[C@H]2CCCN3CCC[C@@H](CN1Cc1ccccc1)[C@@H]23)NCCCn1cccn1,-1,22µM*
O=C(NCCCn1cccn1)C1CCN(C(=O)N2CC3CC(C2)[C@H]2CCCC(=O)N2C3)CC1 (stereo partly specified),27,i
O=C(NC1CCCCCC1)C(Cc1ccccc1)NS(=O)(=O)c1ccc(Br)s1 (stereo unspecified),nt,i
O=C(c1ccccc1F)N(Cc1ccco1)c1ccc(O)cc1,nt,i
COc1cc(C2Nc3ccc(C)cc3[C@H]3OCCC[C@@H]23)cc(Cl)c1OC (stereo partly specified),nt,i
O=C(Cc1ccsc1)Nc1ccccc1Br,nt,i
CCCCCC(=O)N1C[C@@H](C(=O)OCC)[C@@H]2Oc3cc(OC)ccc3[C@@H]21,6,nt
CCOc1ccc(C(=O)Nc2ccc(O)c(-c3nc4ccccc4o3)c2)cc1Cl,nt,i
Cc1cc(C(=O)N[C@H](C)c2c(-c3ccc(Cl)cc3)noc2C(=O)O)c(C)o1,-11,28µM*
CC1(c2ccccc2)N(Cc2ccccc2F)C(=O)OC12CCN(c1cccnc1)CC2 (stereo unspecified),-15,?
O=C(Cc1ccccn1)N1CCCC(C(=O)N2CCC(N3CCOCC3=O)CC2)C1 (stereo unspecified),17,nt
CC(=O)NCCc1ccc(C(=O)COC(=O)c2ccc(C)cc2O)s1,nt,i
Cc1cc(C(=O)COC(=O)Cc2n[nH]c(=O)c3ccccc23)c(C)n1CC1CCCO1 (stereo unspecified),nt,i
O=C1CC2(CCN(CC3CC3)CC2)Oc2cc(Cl)ccc21,0,?
Cc1ccc(C)c(OCCn2cnc3c2c(=O)n(C)c(=O)n3C)c1,nt,i
c1cc(-c2noc([C@@H]3CCCN3Cc3ncc[nH]3)n2)cc(N2CCCC2)n1,17,40µM*
c1ccc(-c2ccnc3nc(C4CC4)nn23)cc1,7,28µM*
SMILES,IP6K1 inh,KDM5B inhibitor
COc1ccc(-c2onc(C)c2C(=O)NCc2ccccc2C)cc1,21,?
CC(C)c1ccc(S(=O)(=O)N2CCCC2Cc2noc(Cc3ccccc3)n2)cc1 (stereo unspecified),11,nt
N[C@H]1CN(c2cncc(C(=O)N3CCCCC3)n2)C[C@@H]1C1CC1,39,28µM*
Fc1cccc(Cc2noc(-c3nc(-c4ccc5c(c4)OCO5)no3)n2)c1,-2,25µM*
Clc1cc(Cl)c(N/N=C/c2ccccc2Br)c(Cl)c1,nt,i
CC(C)C[C@@H]1N[C@H](C(=O)N2CCOCC2)Cc2cn(Cc3ccccn3)c3cccc1c23,-4,i
COCCn1cnc2ccc(OCc3ccc(C(F)(F)F)cc3)nc2c1=O,-5,i
C/C(=N\NC(=O)C1CC1c1ccc(C(C)(C)C)cc1)c1ccc(Cl)cc1 (stereo unspecified),nt,i
N#Cc1ccc(CN2CCC3(CC2)CC(=O)c2ccccc2O3)cc1,-4,32µM*
COc1ccc(-c2cc(N3CCCN(C(=O)c4ccc(C(C)(C)C)cc4)CC3)n[nH]2)cc1,-11,i
CC(C)(Oc1nn(CC2CCOCC2)c2ccccc12)C(=O)NCc1ccncc1,-6,i
CCOc1ccccc1CNC(=O)c1cc2n(n1)CC(c1ccc3c(c1)OCO3)OC2 (stereo unspecified),-15,32µM*
O=C(NC12CC3CC(CC(C3)C1)C2)c1ccc2c(c1)CCC2,nt,i
O=C(O)c1cc(F)c(F)cc1Cl,nt,i
O=c1ncn(Cc2ccccc2)c2ccc(-c3ccccc3)nc12,3,35µM*
Cc1cccc(NC(=O)CN(C)Cc2coc(-c3ccccc3)n2)c1C,nt,i
O=C1CC2(CCN(Cc3cccnc3)CC2)Oc2cc(Cl)ccc21,7,i
Cc1ccc(-c2nc3cnccn3c2NCCC(=O)NCc2ccco2)cc1,1,28µM*
Cc1cc(Cl)ccc1OCC(=O)NCc1cccc(NC(=O)C2CC2)c1,nt,i
N#Cc1cccc(CN2CCC3(CC2)CN(c2ncccn2)CC3CO)c1 (stereo unspecified),18,28µM*
CC(C)N1C[C@@H]2C[C@H]1C(=O)N(Cc1ccccc1)c1ccccc1O2,12,i
COP(=O)(OC)c1nc(Cc2ccc(Cl)cc2)oc1NCc1ccc2c(c1)OCO2,nt,i
CCSc1oc(-c2ccco2)nc1S(=O)(=O)c1ccc(Br)cc1,6,?
OCC1CN(c2ncccn2)CC12CCN(Cc1cc(F)ccc1F)CC2 (stereo unspecified),22,?
C1CNC(c2nc(CCOCC3CCOCC3)no2)C1 (stereo unspecified),24,i
SMILES,IP6K1 inh,KDM5B inhibitor
Cc1ccc(C(Nc2ccc3nnnn3n2)c2cccs2)cc1 (stereo unspecified),nt,i
CCCNC(=O)CSc1c(CC)cnc2c1c(=O)n(C)c(=O)n2C,nt,i
Cc1cn2nc(C(=O)Nc3ccc(C(F)(F)F)cc3)cc2c(N2CCSCC2)n1,-12,28µM*
COc1ccc(CCNC(=O)c2cc([N+](=O)[O-])cc([N+](=O)[O-])c2)cc1OC,nt,i
Cc1ccc(CNCCc2cccs2)s1,nt,i
O=C(c1cc(F)ccc1F)N1CCC2(CC1)N=C(c1ccc(Cl)cc1)NO2,-2,22µM*
COCCNc1nc2c(S(=O)(=O)c3ccccc3)nnn2c2ccccc12,-14,i
COc1ccc(C(=O)NCCn2ccn3nc(-c4ccc(F)cc4)cc3c2=O)cn1,0,25µM*
Cn1cc(C(=O)N2CCC3(CC2)CN(c2ncccn2)CC3CO)cn1 (stereo unspecified),6,25µM*
COc1ccc(-c2ccnc(-c3nnc(C)n3C3CCCCC3)c2)cc1OC,-8,35µM*
CCCCNC(=O)N1CCc2c(c3cc(F)ccc3n2C)C1,-6,?
CC(C(=O)N1CCN(c2ccccc2F)CC1)n1c(=O)c(C(F)(F)F)nc2ccccc21 (stereo unspecified),nt,i
COCCNC(=O)c1ccc2c(c1)N(C)C(CC(=O)NCC(F)(F)F)CO2 (stereo unspecified),37,20µM*
COc1ccc(C2CCCN2C(=O)NCCn2ccnc2)cc1OC (stereo unspecified),nt,i
CC(=O)Nc1ccc(CN2CCCC3(COc4ccccc4C(=O)N3)C2)cc1 (stereo unspecified),14,?
CC(C)(C)c1nc(C(=O)N2CCN(c3ncccn3)CC2)n2ccccc12,-11,79µM*
